Measurements from ChEMBL document CHEMBL3988442, “University of Dundee, Small-Polar-MMV Screening Library” (2021).

What follows are molecules tested against Shiga toxin 2 (Escherichia coli O157:H7) (UniProt P09385+P09386) (assay: E. coli 0.157:H7 Shiga Toxin SOP - stx2 screening assay). Details: 30 µM.
Format: functional
Set-up: scale not given: direction of the effect not stated beside the values

SMILES | Percent Effect [%]
O=C(NCc1ccccc1CN1CCC(O)CC1)Nc1cccnc1 | -12.1
O=C(c1cccnc1)N1C[C@@H]2CC[C@H](C1)N(Cc1cc(F)ccc1F)C2 | 1.2
COc1cccc(CN(C)C(=O)Nc2ccc3c(c2)OCCO3)c1 | -9.02
CCS(=O)(=O)N1CCC[C@]2(C(=O)N(C)C)CN(c3ncccn3)C[C@@H]2C1 | -34.5
CC(=O)Nc1nc(CN2CCCCC2Cn2cccn2)cs1 (stereo not given) | -4.08
O=C1CC[C@H]2[C@H](CCN2C(=O)C2CCCO2)N1Cc1ccncc1 (stereo not given in full) | -64
Cn1ccc(C(=O)N2CCC(Cc3cccc4cccnc34)C2)n1 (stereo not given) | 15.7
O=C([C@H]1COC[C@H]2CN(C3CCCC3)C[C@H]21)N1CCCCO1 | -2.98
COc1ccc(F)cc1C(C)NC(=O)c1nnc(C)s1 (stereo not given) | -5.21
Cn1cc(C[C@H]2[C@H](O)CCN2CC2CC2)cn1 | 2.72
COCc1ncn2c1CN(C(=O)C1CC=CC1)CC2 | 0.0561
NCc1cnn(-c2ccccc2C(=O)NCCCn2ccnc2)c1 | 10.4
Cc1nccn1-c1cccc(C2CCCN2S(=O)(=O)N(C)C)n1 (stereo not given) | -8.96
CCn1nccc1CNC(=O)C(C)n1cc2c(n1)c(C)nn2C (stereo not given) | -29.4
CC(=O)N1CCN(c2cc(C3CN(C)CCO3)nc(C)n2)CC1 (stereo not given) | -24.3
NC(=O)CN1CCC(C(=O)N2CCCC(OCc3cccnc3)C2)CC1 (stereo not given) | 18
FC(F)(F)COCCN1CCN(c2ccc3nncn3n2)CC1 | -42.1
O=C(NCCCOCC1CCCO1)c1cccnc1N1CCCC1 (stereo not given) | -14.1
CC(C)c1nccn1-c1cccc(C2CCN(C)CC2)n1 | -33.7
COc1cccc(S(=O)(=O)N2CCC(O)(CN(C)C)C2)c1 (stereo not given) | 11.2

SMILES | Percent Effect [%]
CC(C)N1CCO[C@H]2CN(C(=O)c3ccc(N(C)C)cc3)C[C@H]21 | -4.13
COc1nccc(N2CCN(Cc3ccc(C)cc3)C(=O)C2)c1C#N | -64.8
NC(=O)c1cc(C2CCCN(C(=O)CCc3cscn3)C2)n[nH]1 (stereo not given) | -14.1
Cn1cnnc1C1CCCN(C(=O)NCCNc2ccccn2)C1 (stereo not given) | 19
O=C(c1ccccc1-n1cccn1)N1CCCN(c2cccnn2)CC1 | 33
Cc1noc(C(C)C)c1C(=O)NCc1cccc(N(C)C)c1 | 13.2
CCc1cccc(NS(=O)(=O)c2cc3c(c(C(=O)O)c2)OCCO3)c1 | -33.5
c1coc(CN2C[C@H](OCC3CCOCC3)[C@H]3COC[C@H]32)c1 | 12.6
COC(=O)C(NC(=O)c1ccco1)c1cc(F)ccc1F (stereo not given) | 7.37
CCc1nc(CN(C)C2CCN(Cc3cnc(C)cn3)C2)no1 (stereo not given) | -48.2
CCN1CCC(CNCc2cc(OC)ccc2OC)C1 (stereo not given) | -21.3
Cc1nc(C)c(C(=O)N2CCC(Nc3cccnc3)CC2)s1 | -45.8
Cc1ccccc1[C@@H]1CN(C(=O)c2ccc3[nH]nnc3c2)C[C@H]1C(=O)O | -15.8
CCn1c(CN(C)C)nnc1C1CCN(c2ccnc(C)c2)CC1 | -16.1
N#Cc1ccccc1OCCN1CCC(N2CCNC2=O)CC1 | -50.9
COC(=O)CC(c1ccc(OC)c(OC)c1)c1oc(C)cc(=O)c1O (stereo not given) | -7.17
Cc1cccc(-c2noc(CN3CC(n4cc(C)cn4)C3)n2)c1 | -2.34
CC(NC(=O)N1CCN(c2ccccc2)CC1)c1nncn1C (stereo not given) | -28.9
Cc1ncc(CNC(=O)c2nn(C)c3c2CS(=O)(=O)CC3)s1 | -24.6
CN(C)C(=O)c1nc2c(s1)CCN(C(=O)c1ccc(Cl)cc1)CC2 | -16.7
